Eight compounds from PubChem BioAssay (Tox21) can be followed below.

Each structure is given as a SMILES string. “And” between values parts separate entries of the source, which are not always exact repeats. Equal values may be shown once. Results filed as inconclusive are left out. The source made the active and inactive calls. Unless noted, the call rests on the fitted dose curve; in most records, active means well fitted curve in the direction sought with a large enough effect in the repeat runs; inconclusive means weak or mixed curves; inactive means no such curve, though single readings can be large; an effect the other way counts as inactive or inconclusive.

Assay [1] in a line: qHTS assay for small molecule agonists of the p53 signaling pathway (AID 651631; calls by dose curve; further: nearly all actives have a fitted effect of over 15% in size). An outline of the steps: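 Agonist mode screen using a stably integrated beta-lactamase gene under p53 response elements in HCT-116 cells. Compound exposure lasts 16 h at 37 °C; fluorescence intensity is measured following 2 h FRET substrate loading.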
In general terms: qHTS replaces the single test concentration by a dilution series.

Assay [2] can be described thus: qHTS assay for small molecules that induce genotoxicity in human embryonic kidney cells expressing luciferase-tagged ATAD5 (AID 651632). Further: nearly all actives have a fitted effect of over 15% in size. An outline of the steps: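 ATAD5-luc HEK293T, 2,000 cells/well; cpd or DMSO pin-transferred; 16 hr, 37C/5% CO2; Amplite 30 min RT; luminescence.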
A short description of assay [3]: qHTS assay for small molecule agonists of the p53 signaling pathway - cell viability (AID 651633; calls by dose curve;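 further: p53RE-bla HCT reporter cells with a stable beta-lactamase p53 reporter; series mostly up to about 83 µM; nearly all actives have a fitted effect of over 30% in size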). Put shortly: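 p53RE-bla cells were treated with compound for 16 hours at 37 C. Cytotoxicity was then measured as CellTiter-Glo luminescence after 30 min at room temperature.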
Assay [4] is described as follows: qHTS assay for small molecules that induce genotoxicity in human embryonic kidney cells expressing luciferase-tagged ATAD5 - cell viability (AID 651634; calls by dose curve; further: nearly all actives have a fitted effect of over 25% in size; further: potency means the concentration at half of the fitted maximal effect). Put shortly: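 Fluorescence from CellTiter-Fluor, reporting protease activity within live cells, served as the viability read-out. HEK293T cells carrying luciferase-tagged ATAD5 had been treated with compound for 15.5 hr at 37C.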

Assay [5] can be described thus: qHTS assay for small molecule disruptors of the mitochondrial membrane potential - cell viability (AID 720634; calls by dose curve;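 further: human HepG2 liver cancer cells; series mostly up to about 83 µM; nearly all actives have a fitted effect of over 20% in size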). An outline of the steps: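 Cells: HepG2, 2,000/well, attached overnight. Compound 1 hr, 37 C/5% CO2. +m-MPI dye, +CellTiter-Glo 30 min RT. Readout: luminescence (ATP).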
Assay [6] in a line: qHTS assay for small molecule disruptors of the mitochondrial membrane potential (AID 720635). Further: potency means the concentration at half of the fitted maximal effect. An outline of the steps:
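HepG2 cells exposed to compound 1 hr at 37C, then Mito-MPS dye 30 min. Ratio read of aggregate (540/590 nm) versus monomer (490/535 nm) fluorescence.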

Assay [7] is described as follows: qHTS assay to test for compound auto fluorescence at 590 nm (red) in HepG2 cells (AID 720674). An outline of the steps:
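HepG2 cells, 2,000 per well in MEM with 10% FBS, attached overnight at 37 C, then got 23 nL compound or DMSO. After 1 hr at 37 C, 5% CO2, red fluorescence was read at 540/590 nm against Rose Bengal sodium as reference.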

The nature of assay [8]: qHTS assay to test for compound auto fluorescence at 535 nm (green) in HepG2 cells (AID 720675).
Assay [9] is described as follows: qHTS assay to test for compound auto fluorescence at 460 nm (blue) in HEK293 cells (AID 720678). An outline of the steps:
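Blue-channel (Ex/Em 405/460 nm) intensity measured in HEK293 cultures after overnight compound exposure at 37C; signal expressed relative to triamterene. Cells plated 2,000 per well in 10% dialyzed FBS medium and allowed 4-5 hr to attach.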

Assay [10] in a line: qHTS assay to test for compound auto fluorescence at 590 nm (red) in HEK293 cells (AID 720679). An outline of the steps: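 Red-channel autofluorescence (Ex/Em 540/590 nm; Rose Bengal sodium reference) was measured after overnight 37C, 5% CO2 exposure of attached HEK293 cells, 2,000 per well in medium with 10% dialyzed FBS.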
The nature of assay [11]: qHTS assay to test for compound auto fluorescence at 535 nm (green) in HEK293 cells (AID 720680).
A short description of assay [12]: qHTS assay to test for compound auto fluorescence at 460 nm (blue) in HEK293 cell free culture (AID 720681). Put shortly: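 Compounds were added to cell-free DMEM with 10% FBS and fluorescence read directly. The blue channel used 405 nm excitation and 460 nm emission, with triamterene as the reference fluorophore.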
Assay [13] in a line: qHTS assay to test for compound auto fluorescence at 535 nm (green) in HEK293 cell free culture (AID 720682). An outline of the steps: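 No cells present: wells hold DMEM supplemented with 10% FBS, into which compound or vehicle is pinned. Green emission is then recorded (485 nm excitation, 535 nm emission) and scaled to fluorescein.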
A short description of assay [14]: qHTS assay to test for compound auto fluorescence at 590 nm (red) in HEK293 cell free culture (AID 720683). An outline of the steps:
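Cell-free wells of DMEM with 10% FBS received compound, and intrinsic fluorescence was read at excitation/emission 540/590 nm. Values expressed as equivalence to Rose Bengal sodium.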

A short description of assay [15]: qHTS assay to test for compound auto fluorescence at 590 nm (red) in HepG2 cell free culture (AID 720684). Put shortly:
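Compound was pinned into wells holding MEM with 10% FBS and no cells, and red fluorescence was read at Ex/Em 540/590 nm. Signal is expressed as auto fluorescence equivalency relative to Rose Bengal sodium.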

Assay [16] can be described thus: qHTS assay to test for compound auto fluorescence at 460 nm (blue) in HepG2 cell free culture (AID 720685). An outline of the steps:
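Compound (23 nL) or DMSO pinned into cell-free MEM with 10% FBS; blue fluorescence read at 405/460 nm excitation/emission, expressed as auto-fluorescence equivalency to triamterene.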

Assay [17] can be described thus: qHTS assay to test for compound auto fluorescence at 535 nm (green) in HepG2 cell free culture (AID 720686).
A short description of assay [18]: qHTS assay to test for compound auto fluorescence at 460 nm (blue) in HepG2 cells (AID 720687). An outline of the steps:
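HepG2 cells in MEM with 10% FBS, attached overnight at 37 C, were exposed to compound or DMSO for 1 hr at 37 C, 5% CO2. Blue fluorescence was read at 405/460 nm, with triamterene as reference fluorophore.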

Assay [19] concerns the target Glucocorticoid receptor (Homo sapiens) (UniProt P04150). In words: qHTS assay to identify small molecule antagonists of the glucocorticoid receptor (GR) signaling pathway (AID 720692; active means well fitted inhibition curve with a large enough effect in the signal ratio in the repeat runs, not every such curve was filed as active; the % refers to the signal ratio). Put shortly: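 HeLa GR-bla cells; cmpd + dex 5 nM final, 18 h 37 C; LiveBLAzer B/G FRET substrate 2 h RT; fluorescence intensity read. Antagonist mode, qHTS.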
For assay [20] the target is unchanged. Description: qHTS assay to identify small molecule agonists of the glucocorticoid receptor (GR) signaling pathway (AID 720691; active means well fitted activation curve with a large enough effect in the signal ratio in the repeat runs, not every such curve was filed as active; the % refers to the signal ratio). Put shortly: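 Fluorescence intensity from LiveBLAzer B/G FRET substrate (2 h, room temperature) reports beta-lactamase expression driven by the glucocorticoid response element in GR-bla HeLa cells after 18 h compound exposure at 37 C.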

Chain of Glucocorticoid receptor (Homo sapiens) (P04150 whole entry, looked up): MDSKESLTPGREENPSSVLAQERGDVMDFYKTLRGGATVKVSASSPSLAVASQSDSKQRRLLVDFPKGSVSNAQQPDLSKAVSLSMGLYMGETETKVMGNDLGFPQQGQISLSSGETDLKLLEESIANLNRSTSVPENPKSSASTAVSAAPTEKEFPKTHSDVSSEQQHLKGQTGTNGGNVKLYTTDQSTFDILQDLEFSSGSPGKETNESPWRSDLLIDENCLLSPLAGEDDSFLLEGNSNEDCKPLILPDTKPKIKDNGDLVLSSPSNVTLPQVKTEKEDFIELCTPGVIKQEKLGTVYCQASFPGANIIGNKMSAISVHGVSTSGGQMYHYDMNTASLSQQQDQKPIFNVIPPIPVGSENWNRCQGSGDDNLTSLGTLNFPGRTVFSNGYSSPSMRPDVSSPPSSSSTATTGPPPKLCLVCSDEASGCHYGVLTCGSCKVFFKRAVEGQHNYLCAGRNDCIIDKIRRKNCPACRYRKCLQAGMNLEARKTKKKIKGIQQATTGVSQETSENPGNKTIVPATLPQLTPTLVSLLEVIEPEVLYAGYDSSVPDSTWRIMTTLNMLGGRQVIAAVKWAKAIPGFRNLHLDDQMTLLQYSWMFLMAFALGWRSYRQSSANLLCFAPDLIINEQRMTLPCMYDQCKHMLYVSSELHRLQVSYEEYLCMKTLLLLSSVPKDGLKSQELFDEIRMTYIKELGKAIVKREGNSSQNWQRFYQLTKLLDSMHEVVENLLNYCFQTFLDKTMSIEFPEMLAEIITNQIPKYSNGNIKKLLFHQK

For the compound `COc1ccc(O)cc1`, the Potency result in [1], in assay [2], in [3], in assay [4], in assay [5] and in [6] was “inactive” throughout. Besides, the Potency result in [19] was “inactive”. Moreover, the outcome in assay [7], in [8], in assay [9], in assay [10], in assay [11] and in [12] was inactive. Further, the compound was classed as inactive in assay [13], in [14], in assay [15], in assay [16], in [17] and in assay [18].

As for `CC(=O)c1ccc(S(=O)(=O)NC(=O)NC2CCCCC2)cc1`, the Potency entry in assay [1], in [2], in assay [3], in assay [4], in assay [5] and in assay [6] was “inactive” throughout. In addition, the Potency entry in [20] and in assay [19] was “inactive” in each case. Besides, the call in [7], in assay [8], in assay [9], in assay [10], in assay [11] and in [12] was inactive. For the same compound, the compound was called inactive in assay [13], in [14], in assay [15], in [16], in assay [17] and in [18].

As to `O=[N+]([O-])c1ccc(O)cc1`, the Potency entry in assay [1], in assay [2] and in [3] was “inactive” in each case. Besides, the Potency in assay [4] is 56.6 µM (active); in [6], 71.2 µM (active) and 61.1 µM (active). Further, the call in [7], in assay [8], in [9], in assay [10], in [11] and in assay [12] was inactive. Further, the result in assay [13], in assay [14], in [15], in assay [16], in [17] and in [18] was inactive.

On to `CCOC(=O)C(C)(C)Oc1ccc(Cl)cc1`, for which the Potency result in [1], in [2], in assay [3], in [4], in assay [5] and in [6] was “inactive” in each case. In addition, in assay [19], the Potency result is “inactive”. For the same compound, the result in assay [7], in assay [8], in assay [9], in assay [10], in [11] and in assay [12] was inactive. For the same compound, the result in assay [13], in [14], in [15], in assay [16], in [17] and in [18] was inactive.

Take `Cc1c(N(C)CS(=O)(=O)O)c(=O)n(-c2ccccc2)n1C`: the Potency entry in assay [1], in assay [2], in assay [3], in assay [4] and in [6] was “inactive” each time. In addition, the compound was classed as inactive in [7], in [8], in [9], in [10], in [11] and in assay [12]. The outcome in [13], in assay [14], in [15], in [16], in assay [17] and in assay [18] was inactive.

Regarding `Cc1cccc2ccccc12`, the Potency result in assay [1], in [2], in assay [3], in assay [4], in assay [5] and in assay [6] was “inactive” in each case. Moreover, the outcome in [7], in assay [8], in assay [9], in assay [10], in [11] and in assay [12] was inactive. The result in assay [13], in assay [14], in [15], in assay [16], in [17] and in assay [18] was inactive.

On to `CC(=O)Oc1ccccc1C(=O)O`, for which the Potency result in [1], in assay [2], in assay [3], in assay [4], in [5] and in assay [6] was “inactive” each time. The Potency entry in [19] is “inactive”. Also, the result in [7], in [8], in [9], in [10], in assay [11] and in assay [12] was inactive. Besides, the compound was classed as inactive in assay [13], in assay [14], in assay [15], in assay [16], in [17] and in assay [18].

`CCOCCO`: the Potency result in [1], in assay [2], in assay [3], in assay [4], in assay [5] and in [6] was “inactive” each time. Further, the Potency entry in [20] and in assay [19] was “inactive” throughout. Besides, the result in assay [7], in assay [8], in assay [9], in [10], in assay [11] and in [12] was inactive. For the same compound, the compound was classed as inactive in [13], in [14], in assay [15], in assay [16], in [17] and in assay [18].
